“And” between values parts separate entries of the source, which are not always exact repeats. Equal values may be shown once. About 2,000 (36%) of roughly 5,500 compounds were called active. Another 18% or so got no clear call; they are omitted. Rule as the data show it: active = normalized growth mostly below about 0.91 (no sharp cut-off); inconclusive = no clear call, values can overlap the other calls; inactive = mostly above about 0.92. Some of the results follow.
Test: chemical genetic growth profiling, strain panel (AID 1159580);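 also: tested at 20 µM; growth read once vehicle control cultures reached saturation at 30 °C; 1 = growth at the plate median or of vehicle wells; lower values mean less growth of the strain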
Settings: growth OD
[1] = S. cerevisiae deletion strains, locus YAL013W, strain DEP1, hits give low values
[2] = S. cerevisiae deletion strains, locus YDR150W, strain NUM1, hits give low values
[3] = S. cerevisiae deletion strains, locus YGR078C, strain PAC10, hits give low values
[4] = S. cerevisiae deletion strains, locus YMR307W, strain GAS1, hits give low values
[5] = S. cerevisiae deletion strains, locus YNL322C, strain KRE1, hits give low values

Measured: normalized growth

CC(=O)OC/C=C(C)/C=C/C=C(C)/C=C/C1=C(C)CCCC1(C)C
inactive: [1] 1.02 | S. cerevisiae deletion strains, locus YBR021W, strain FUR4, hits give low values 1.03 | S. cerevisiae deletion strains, locus YBR229C, strain ROT2, hits give low values 1.02 | S. cerevisiae deletion strains, locus YCL029C, strain bik1, hits give low values 1 | S. cerevisiae deletion strains, locus YDL035C, strain GPR1, hits give low values 1.01 | S. cerevisiae deletion strains, locus YDL074C, strain BRE1, hits give low values 1.03 | S. cerevisiae deletion strains, locus YDL101C, strain DUN1, hits give low values 1.03 | S. cerevisiae deletion strains, locus YDL134C, strain PPH21, hits give low values 1 | S. cerevisiae deletion strains, locus YDL185W, strain tfp1, hits give low values 0.992 | S. cerevisiae deletion strains, locus YDL192W, strain arf1, hits give low values 0.994 | S. cerevisiae deletion strains, locus YDR101C, strain arx1, hits give low values 0.988 | [2] 1.01 | S. cerevisiae deletion strains, locus YDR162C, strain NBP2, hits give low values 1.01 | S. cerevisiae deletion strains, locus YDR318W, strain mcm21, hits give low values 1 | S. cerevisiae deletion strains, locus YDR388W, hits give low values 0.994 | S. cerevisiae deletion strains, locus YDR502C, strain sam2, hits give low values 0.996 | S. cerevisiae deletion strains, locus YEL061C, strain CIN8, hits give low values 1.02 | S. cerevisiae deletion strains, locus YER110C, hits give low values 0.992 | S. cerevisiae deletion strains, locus YER155C, strain BEM2, hits give low values 1.02 | S. cerevisiae deletion strains, locus YER167W, strain BCK2, hits give low values 1.02 | S. cerevisiae deletion strains, locus YGL078C, strain dbp3, hits give low values 0.982 | S. cerevisiae deletion strains, locus YGL086W, strain mad1, hits give low values 1 | S. cerevisiae deletion strains, locus YGL248W, strain PDE1, hits give low values 1.03 | [3] 1.04 | S. cerevisiae deletion strains, locus YGR135W, strain pre9, hits give low values 0.984 | S. cerevisiae deletion strains, locus YGR252W, strain gcn5, hits give low values 0.982 | S. cerevisiae deletion strains, locus YHR030C, strain SLT2, hits give low values 1.02 and 1.06 | S. cerevisiae deletion strains, locus YHR079C, strain IRE1 (second series), hits give low values 1 | S. cerevisiae deletion strains, locus YHR079C, strain IRE1, hits give low values 1.06 | S. cerevisiae deletion strains, locus YHR094C, strain hxt1, hits give low values 0.991 | S. cerevisiae deletion strains, locus YHR129C, strain ARP1, hits give low values 1.02 | S. cerevisiae deletion strains, locus YHR200W, strain rpn10, hits give low values 0.999 | S. cerevisiae deletion strains, locus YIL066C, strain RNR3, hits give low values 1.02 | S. cerevisiae deletion strains, locus YIL073C, strain SPO22, hits give low values 1.02 | S. cerevisiae deletion strains, locus YIL125W, strain kgd1, hits give low values 0.992 | S. cerevisiae deletion strains, locus YIR030C, strain dcg1, hits give low values 0.994 | S. cerevisiae deletion strains, locus YJL095W, strain BCK1, hits give low values 1.05 and 1.04 | S. cerevisiae deletion strains, locus YJL134W, strain LCB3, hits give low values 1.02 | S. cerevisiae deletion strains, locus YJL168C, strain set2, hits give low values 0.999 | S. cerevisiae deletion strains, locus YJL187C, strain SWE1 (second series), hits give low values 1.02 | S. cerevisiae deletion strains, locus YJR043C, strain POL32, hits give low values 1.02 | S. cerevisiae deletion strains, locus YJR066W, strain TOR1, hits give low values 0.959 | S. cerevisiae deletion strains, locus YJR075W, strain HOC1, hits give low values 1.03 | S. cerevisiae deletion strains, locus YKL009W, strain mrt4, hits give low values 1.01 | S. cerevisiae deletion strains, locus YKL068W, hits give low values 1 | S. cerevisiae deletion strains, locus YKL085W, strain MDH1 (second series), hits give low values 0.993 | S. cerevisiae deletion strains, locus YKL085W, strain MDH1, hits give low values 0.993 | S. cerevisiae deletion strains, locus YKL190W, strain CNB1, hits give low values 1.01 | S. cerevisiae deletion strains, locus YKR001C, strain vps1, hits give low values 0.999 | S. cerevisiae deletion strains, locus YLR039C, strain RIC1, hits give low values 1.05 | S. cerevisiae deletion strains, locus YLR058C, strain SHM2, hits give low values 1.01 | S. cerevisiae deletion strains, locus YLR102C, strain apc9, hits give low values 1 | S. cerevisiae deletion strains, locus YLR113W, strain HOG1, hits give low values 0.981 | S. cerevisiae deletion strains, locus YLR262C, strain YPT6, hits give low values 1.03 | S. cerevisiae deletion strains, locus YLR268W, strain sec22, hits give low values 1.01 | S. cerevisiae deletion strains, locus YLR330W, strain CHS5, hits give low values 1.02 | S. cerevisiae deletion strains, locus YLR342W, strain FKS1 (second series), hits give low values 0.986 | S. cerevisiae deletion strains, locus YLR371W, strain rom2, hits give low values 1 | S. cerevisiae deletion strains, locus YLR418C, strain cdc73, hits give low values 0.986 | S. cerevisiae deletion strains, locus YML016C, strain PPZ1, hits give low values 1.01 | S. cerevisiae deletion strains, locus YML032C, strain rad52, hits give low values 0.998 | S. cerevisiae deletion strains, locus YML124C, strain tub3, hits give low values 0.999 | S. cerevisiae deletion strains, locus YMR078C, strain ctf18, hits give low values 1.01 | S. cerevisiae deletion strains, locus YMR223W, strain ubp8, hits give low values 1.01 | [4] 0.898 | S. cerevisiae deletion strains, locus YNL067W, strain RPL9B, hits give low values 1.03 | S. cerevisiae deletion strains, locus YNL183C, strain NPR1, hits give low values 0.953 | S. cerevisiae deletion strains, locus YNL233W, strain BNI4, hits give low values 1.05 | S. cerevisiae deletion strains, locus YNL250W, strain rad50, hits give low values 0.989 | S. cerevisiae deletion strains, locus YNL271C, strain bni1, hits give low values 0.988 | S. cerevisiae deletion strains, locus YNL298W, strain CLA4, hits give low values 0.981 | S. cerevisiae deletion strains, locus YNL307C, strain MCK1, hits give low values 1 | [5] 1.02 | S. cerevisiae deletion strains, locus YNR052C, strain pop2, hits give low values 0.996 | S. cerevisiae deletion strains, locus YOL006C, strain TOP1, hits give low values 1.06 | S. cerevisiae deletion strains, locus YOL012C, strain htz1 1.19 | S. cerevisiae deletion strains, locus YOL147C, strain pex11, hits give low values 0.997 | S. cerevisiae deletion strains, locus YOR061W, strain CKA2, hits give low values 1.01 | S. cerevisiae deletion strains, locus YOR069W, strain VPS5, hits give low values 1.02 | S. cerevisiae deletion strains, locus YOR136W, strain idh2, hits give low values 1 | S. cerevisiae deletion strains, locus YOR144C, strain elg1, hits give low values 0.998 | S. cerevisiae deletion strains, locus YOR184W, strain ser1, hits give low values 0.998 | S. cerevisiae deletion strains, locus YOR231W, strain MKK1, hits give low values 1.04 | S. cerevisiae deletion strains, locus YOR316C, strain cot1, hits give low values 0.999 | S. cerevisiae deletion strains, locus YPL241C, strain CIN2, hits give low values 1.01 | S. cerevisiae deletion strains, locus YPL256C, strain CLN2, hits give low values 1.08 | S. cerevisiae deletion strains, locus YPR119W, strain clb2, hits give low values 1 | S. cerevisiae deletion strains, locus YPR141C, strain kar3, hits give low values 0.992 | S. cerevisiae deletion strains, locus YPR163C, strain tif3, hits give low values 0.994 | S. cerevisiae deletion strains, locus YPR167C, strain met16, hits give low values 1 | S. cerevisiae deletion strains, strain wtn01, hits give low values 0.995 | S. cerevisiae strains, strain wild type, hits give low values 1.02

CC1=C(/C=C/C(C)=C/C=C/C(C)=C/C(=O)Nc2ccc(O)cc2)C(C)(C)CCC1
inactive: [1] 0.99 | S. cerevisiae deletion strains, locus YAL040C, strain CLN3, hits give low values 1.09 | S. cerevisiae deletion strains, locus YCL061C, strain MRC1 (second series), hits give low values 0.995 | [2] 1.01 | S. cerevisiae deletion strains, locus YDR363W, strain ESC2, hits give low values 0.968 | S. cerevisiae deletion strains, locus YER002W, strain NOP16, hits give low values 1.02 | [3] 1.02 | S. cerevisiae deletion strains, locus YMR263W, strain SAP30, hits give low values 0.994 | [4] 0.989 | S. cerevisiae deletion strains, locus YNL128W, strain TEP1, hits give low values 1.02 | S. cerevisiae deletion strains, locus YNL175C, strain NOP13, hits give low values 1.02 | S. cerevisiae deletion strains, locus YNL197C, strain WHI3, hits give low values 1.01 | S. cerevisiae deletion strains, locus YNL224C, strain SQS1, hits give low values 0.998 | [5] 0.993 | S. cerevisiae deletion strains, locus YOR083W, strain WHI5 (second series), hits give low values 0.952

Reference: PubChem BioAssay AID1159580 (chemical genetic matrix, 2015)
